Data on eight molecules can be found in PubChem BioAssay (Tox21).

The nature of experiment [1]: qHTS assay to identify small molecule agonists of the constitutive androstane receptor (CAR) signaling pathway - cell viability counter screen (AID 1224836). Note: series mostly up to about 92 µM; nearly all actives have a fitted effect of over 45% in size. The gist of the method: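 Counter screen multiplexed with the CAR reporter readout: HepG2 cells co-transfected with hCAR and the CYP2B6-2.2kb construct receive a 15-concentration compound series and 0.75 uM PK11195 (final), then CellTiter-Fluor fluorescence is read after 23 h.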
Background: qHTS replaces the single test concentration by a dilution series.

A short description of experiment [2]: qHTS assay to identify small molecule antagonists of the constitutive androstane receptor (CAR) signaling pathway - cell viability counter screen (AID 1224837). Note: series mostly up to about 92 µM; nearly all actives have a fitted effect of over 45% in size. The gist of the method:
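To flag cytotoxic false antagonists, HepG2 hCAR/CYP2B6-2.2kb cells were treated 23 hr with 15-concentration compound series and 50 nM CITCO at 37 C/5% CO2; CellTiter-Fluor fluorescence was the measured end point.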

For experiment [3], the target named is Nuclear receptor subfamily 1 group I member 3 (Homo sapiens) (UniProt Q14994). The experiment can be described thus: qHTS assay to identify small molecule antagonists of the constitutive androstane receptor (CAR) signaling pathway (AID 1224838).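 Note: HepG2 cells stably expressing hCAR with CYP2B6 luciferase reporter stimulated by CITCO; nearly all actives have a fitted effect of over 40% in size.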 Put shortly: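 Human hepatoma HepG2 cells expressing hCAR and a CYP2B6 promoter (2.2 kb) luciferase construct; compound titration (15 points) with 50 nM CITCO final, 24 h at 37 C/5% CO2; luminescence via ONE-Glo after 30 min at room temperature.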

For experiment [4] the target is unchanged. The experiment can be described thus: qHTS assay to identify small molecule agonists of the constitutive androstane receptor (CAR) signaling pathway (AID 1224839). For activation: series mostly up to about 92 µM. Note: nearly all actives have a fitted effect of over 15% in size. Note: potency is the fitted concentration of half-maximal effect. Put shortly: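 A 15-concentration quantitative screen uses HepG2 cells co-transfected stably with human CAR and CYP2B6-2.2kb reporter. Treatment lasts 24 h with 0.75 uM PK11195 final present; ONE-Glo luminescence is the signal.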

Experiment [5] is described as follows: qHTS assay to identify small molecule antagonists of the estrogen related receptor signaling pathway with the pleiotropic PPARgamma coactivator (PGC) from Tox21 10K library - cell viability counter screen (AID 1224840; active = well fitted cell-killing curve with a large enough effect in the repeat runs, not every such curve was filed as active; note: nearly all actives have a fitted effect of over 40% in size). The gist of the method: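 Seeded PGC/ERR cells (2,000/well, 6 h, 37 C/5% CO2) get compound by pin tool; 17.5 h incubation at 37 C; CellTiter-Fluor added, 30 min, fluorescence measured.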

In experiment [6] the target is Thyrotropin receptor (Homo sapiens) (UniProt P16473). The experiment can be described thus: qHTS assay to identify small molecule agonists of the thyroid stimulating hormone receptor (TSHR) signaling pathway (AID 1224843; calls by dose curve; note: nearly all actives have a fitted effect of over 45% in size). Put shortly: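 Using 15 concentrations per compound in triplicate, cAMP production was monitored in TSHR-HEK293 cells after 30 min compound incubation at RT; HTRF reagents followed, with fluorescence intensity recorded after 1 h.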

A short description of experiment [7]: qHTS assay to identify small molecule agonists of the hypoxia (HIF-1) signaling pathway - cell viability counter screen (AID 1224844; calls by dose curve; note: nearly all actives have a fitted effect of over 50% in size). The gist of the method: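 HRE-bla ME-180; 0.5% dFBS; cpd 17 h, 37C, 5% CO2; CellTiter-Glo lum., 30 min RT, post-FRET read, same wells.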
A short description of experiment [8]: qHTS assay to identify small molecule agonists of the hypoxia (HIF-1) signaling pathway (AID 1224846; active = well fitted activation curve with a large enough effect in the signal ratio in the repeat runs, not every such curve was filed as active; the % refers to the signal ratio). Put shortly: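 Reporter induction in HRE-bla ME-180 cells is taken as agonism: cells sit 5 hrs after plating, receive compounds or DMSO only, incubate 17 hrs at 37C under 5% CO2, and are loaded with CCF4-AM for beta-lactamase FRET measurement.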
Experiment [9] can be described thus: qHTS RealTime-Glo MT Cell Viability Assay in HepG2 cells - 24 hour (AID 1224867). Note: nearly all actives have a fitted effect of over 50% in size. Note: potency is the fitted concentration of half-maximal effect. The gist of the method: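 HepG2 cells were seeded at 600 cells/well together with NanoLuc luciferase and a cell-permeant prosubstrate, preincubated 5 h at 37 C/5% CO2, then pin-dosed with compounds in DMSO. Nonlytic luminescence from viable cells was read at each time point.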
Experiment [10] can be described thus: qHTS RealTime-Glo MT Cell Viability Assay in HEK293 cells - 32 hour (AID 1224868). Note: nearly all actives have a fitted effect of over 50% in size. Note: potency is the fitted concentration of half-maximal effect. Put shortly: (§1)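 HEK293 cells were seeded at 600 cells/well together with NanoLuc luciferase and cell-permeant prosubstrate, preincubated 5 h at 37 C/5% CO2, then given compound in DMSO by pintool. Luminescence from viable-cell prosubstrate reduction was read repeatedly over 40 h.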

The nature of experiment [11]: A CellTox Green Cytotoxicity Assay to monitor cytotoxicity in HEK293 cells - 0 hour (AID 1224869). Note: nearly all actives have a fitted effect of over 50% in size. The gist of the method: (§2)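 Tox21 screen in HEK293: membrane-impermeant cyanine dye fluoresces on binding dead-cell DNA; compound pinned 5 h post-seeding, plates held at 37 C, signal read repeatedly through 40 h.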
A short description of experiment [12]: qHTS RealTime-Glo MT Cell Viability Assay in HepG2 cells - 40 hour (AID 1224870). Note: nearly all actives have a fitted effect of over 50% in size. Note: potency is the fitted concentration of half-maximal effect. Put shortly: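 HepG2 cells mixed with RealTime-Glo MT reagents (NanoLuc plus cell-permeant prosubstrate) were seeded at 600 cells/well, incubated 5 h at 37 C/5% CO2, then pinned with compounds in DMSO; nonlytic luminescence tracked viability during 40 h treatment.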
Experiment [13] is described as follows: qHTS RealTime-Glo MT Cell Viability Assay in HEK293 cells - 16 hour (AID 1224872). Note: nearly all actives have a fitted effect of over 50% in size. Note: potency is the fitted concentration of half-maximal effect. Put shortly:
as §1

Experiment [14] in a line: qHTS assay to identify small molecule agonists of H2AX - cell viability counter screen (AID 1224847; calls by dose curve; note: nearly all actives have a fitted effect of over 30% in size; note: potency is the fitted concentration of half-maximal effect). Put shortly:
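We seed wild-type CHO-K1 cells overnight, treat them for 3 hr at 37C with compounds in 15-concentration series, and quantify remaining viability by CellTiter-Glo luminescence.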

Experiment [15] in a line: qHTS assay to identify small molecule agonists of H2AX (AID 1224845; active = well fitted activation curve with a large enough effect in the signal ratio in the repeat runs, not every such curve was filed as active; the % refers to the signal ratio). Put shortly: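 Wild-type CHO-K1 cells plated overnight, then exposed 3 hr at 37C to compounds at 15 concentrations (0.76% DMSO). Lysed, then HTRF anti-pH2AX(S139)-cryptate/anti-H2AX-d2 detection after 24 hr at room temperature; emissions 665 and 620 nm.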
Experiment [16] in a line: A CellTox Green Cytotoxicity Assay to monitor cytotoxicity in HEK293 cells - 40 hour (AID 1224871). Note: nearly all actives have a fitted effect of over 45% in size. Note: potency is the fitted concentration of half-maximal effect. The gist of the method:
as §2

A number with no mark means an inactive call. Inconclusive results are not listed. Activity calls are given as the source filed them. Unless noted, calls come from the whole dose curve; as a rule, active = well fitted curve in the direction sought with a large enough effect in the repeat runs; inconclusive = weak or mixed curves; inactive = no such curve, though single readings can be large; an effect the other way counts as inactive or inconclusive.

Chain of Nuclear receptor subfamily 1 group I member 3 (Homo sapiens) (Q14994 whole entry, looked up): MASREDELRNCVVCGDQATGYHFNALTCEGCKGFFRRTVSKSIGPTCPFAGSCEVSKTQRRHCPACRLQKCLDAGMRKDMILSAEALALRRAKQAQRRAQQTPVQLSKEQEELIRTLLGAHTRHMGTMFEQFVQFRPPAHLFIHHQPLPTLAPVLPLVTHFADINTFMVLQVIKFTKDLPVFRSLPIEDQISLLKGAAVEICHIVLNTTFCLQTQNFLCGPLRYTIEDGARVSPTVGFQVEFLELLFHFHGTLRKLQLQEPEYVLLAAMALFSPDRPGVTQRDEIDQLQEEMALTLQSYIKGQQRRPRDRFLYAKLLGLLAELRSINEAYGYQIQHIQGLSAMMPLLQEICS
Chain of Thyrotropin receptor (Homo sapiens) (P16473 whole entry, looked up): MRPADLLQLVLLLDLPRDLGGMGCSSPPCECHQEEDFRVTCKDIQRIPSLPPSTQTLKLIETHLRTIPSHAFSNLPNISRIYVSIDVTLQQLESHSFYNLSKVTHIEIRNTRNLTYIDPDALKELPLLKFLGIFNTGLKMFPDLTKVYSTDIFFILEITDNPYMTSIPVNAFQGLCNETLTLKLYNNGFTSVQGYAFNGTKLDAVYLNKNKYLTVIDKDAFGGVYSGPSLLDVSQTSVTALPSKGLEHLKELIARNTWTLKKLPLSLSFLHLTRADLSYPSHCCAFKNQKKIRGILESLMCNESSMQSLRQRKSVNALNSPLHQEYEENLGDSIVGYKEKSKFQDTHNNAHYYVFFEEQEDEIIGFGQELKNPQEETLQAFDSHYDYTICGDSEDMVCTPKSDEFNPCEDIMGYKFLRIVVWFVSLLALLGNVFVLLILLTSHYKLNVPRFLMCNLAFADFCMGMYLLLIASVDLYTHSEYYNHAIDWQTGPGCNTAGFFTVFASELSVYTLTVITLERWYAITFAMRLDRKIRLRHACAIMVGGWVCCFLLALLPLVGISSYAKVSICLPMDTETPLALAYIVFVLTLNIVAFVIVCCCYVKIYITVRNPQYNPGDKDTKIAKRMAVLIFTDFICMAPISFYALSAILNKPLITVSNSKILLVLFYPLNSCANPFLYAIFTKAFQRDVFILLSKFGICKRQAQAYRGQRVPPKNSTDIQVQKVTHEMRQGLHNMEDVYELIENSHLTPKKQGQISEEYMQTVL

With `CCN(CC)CCSC(=O)C(c1ccccc1)c1ccccc1`, the Potency result in [1], in [2], in experiment [3], in experiment [4], in experiment [5] and in experiment [6] was “inactive” throughout. Further, the Potency entry in experiment [7], in [9], in experiment [10], in experiment [11], in experiment [12] and in experiment [13] was “inactive” in each case. In addition, the outcome in experiment [8] was inactive.
`Oc1cc2ccccc2cc1O`: the Potency entry in experiment [1], in experiment [2], in experiment [3], in [4], in experiment [5] and in [6] was “inactive” each time. Further, the Potency entry in experiment [7], in experiment [14], in [9], in [11] and in experiment [12] was “inactive” throughout. Moreover, in experiment [8], the result was inactive.
For `C=CC(C)C#N` (centres undefined), the Potency entry in experiment [1], in experiment [2], in experiment [3], in experiment [4], in experiment [5] and in [7] was “inactive” each time. Also, the Potency result in experiment [15], in experiment [14], in experiment [9], in experiment [11], in experiment [12] and in experiment [13] was “inactive” in each case.
In the case of `CC1CNCC(C)O1` (centres undefined), the Potency entry in experiment [1], in [2], in experiment [3], in [4], in [5] and in [6] was “inactive” in each case. The Potency result in [15], in experiment [14], in experiment [9], in experiment [10], in [11] and in [12] was “inactive” throughout. The Potency entry in experiment [16] and in [13] was “inactive” in each case. For the same molecule, the molecule was classed as inactive in experiment [8].
For the molecule `CCCCCCCC/C=C\CCCCCCCC(=O)OCCOC(=O)CCCCCCC/C=C\CCCCCCCC`, the Potency result in experiment [1], in [2], in experiment [3], in experiment [4], in experiment [5] and in experiment [6] was “inactive” each time. Besides, the Potency result in experiment [15], in experiment [14], in [9], in experiment [10], in experiment [11] and in experiment [12] was “inactive” throughout. The Potency result in experiment [16] was “inactive”. Also, the outcome in experiment [8] was inactive.
Consider `CCOC(=O)COc1ccc(C)cc1`, for which the Potency entry in experiment [1], in [2], in experiment [3], in experiment [4], in experiment [5] and in experiment [6] was “inactive” throughout. For the same molecule, the Potency entry in experiment [15], in [14], in experiment [9], in experiment [10], in [12] and in [16] was “inactive” in each case. In addition, the Potency entry in experiment [13] is “inactive”. Besides, in experiment [8], the result was inactive.
With `CCCCCCCCCCCCCCNCCO`, the Potency entry in [1], in experiment [2], in [3], in experiment [5], in experiment [6] and in experiment [7] was “inactive” each time. Moreover, the Potency entry in [11] is “inactive”. In addition, the Potency is 8.41 µM (active) in experiment [4]; 55.2 µM (active) in experiment [14]; 13.4 µM (active) in experiment [9]; 13.4 µM (active) in experiment [10]; 10.7 µM (active) in experiment [12]; 19 µM (active) in [16]. Further, in [13], the Potency was 21.3 µM (active). In addition, in [8], the outcome was inactive.
With `C/C=C/CO`, the Potency result in [1], in [2], in [3], in [4], in experiment [5] and in experiment [6] was “inactive” each time. The Potency entry in experiment [7], in experiment [14], in experiment [9], in [11], in experiment [12] and in experiment [16] was “inactive” throughout. Moreover, in [13], the Potency entry was “inactive”. The outcome in experiment [8] was inactive.
